Measurements published in the supplement of paper PMC11417369.
± gives the standard deviation of the averaged measurements. The full ranking holds about 25,000 sequences; the median of “ln(normalized median fluorescence intensity)” is about 8.6, and the highest 2% start at about 10. Shown is part of a subset that was picked to be rich in the highest values.

Tested on: PfAP2-EXP AP2 domain (GST-tagged)
Assay: gcPBM binding intensity (ln(normalized median fluorescence intensity)); higher = stronger DNA binding
Summary of the method: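 An Agilent 4 × 180k array of primer-extended double-stranded 36-bp intergenic genomic probes, with negative controls, was incubated for 1 h with GST-tagged P. falciparum DNA-binding domains expressed in E. coli. Alexa488 anti-GST antibody detected bound protein, scanned at 488 nm. Binding intensity is the highest Masliner-normalised natural-log median intensity across replicate spots of either probe orientation.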

**Q.** Which “gcPBM binding intensity (ln)” value does the source give for “TTTTTAAAACATATCACACATATATATATATATATA [CACACA_site5991]” here?
**A.** The value was 10.3 ± 0.41.

**Q.** How did the “gcPBM binding intensity (ln)” value turn out when “AGAAATGAAATATACACACATACATATATACATATA [CACACA_site4033]” was run?
**A.** Its value is 8.49 ± 0.27.

**Q.** Which “gcPBM binding intensity (ln)” value does the source give for “TATGAACACCCAAATACACACACTCAAAAAAAAAAA [CACACA_site5466]” here?
**A.** The value was 8.4 ± 0.32.

**Q.** Which “gcPBM binding intensity (ln)” value does the source give for “CGCATACACGGACACACACACACATATATATATATA [CACACA_site4520]” here?
**A.** The value was 10.1 ± 0.34.

**Q.** How did the “gcPBM binding intensity (ln)” value turn out when “ATACAATGATATATACATATATATATATATATATAT [TGCATGCA_negctrl_site359]” was run?
**A.** The value was 10.2 ± 0.49.

**Q.** How did the “gcPBM binding intensity (ln)” value turn out when “ATCTTTCCTATTTGTAGTACAAAAAAAAAAAAAAAA [XGTACX_site5485]” was run?
**A.** Its value is 8.44 ± 0.18.

**Q.** Which “gcPBM binding intensity (ln)” value does the source give for “AATATAATATAAGGATCACACACAAACACCCATATA [CACACA_site8084]” here?
**A.** Its value is 8.91 ± 0.61.

**Q.** Which “gcPBM binding intensity (ln)” value does the source give for “TATGTATATTTTAATTGTACGTGTATGGTTGTAAAT [XGTACX_site8738]” here?
**A.** Its value is 8.79 ± 0.38.

**Q.** “AAAAATAAAAAAATGACACACATATATATATATATA [CACACA_site2307]” was tested. Which “gcPBM binding intensity (ln)” value did it give?
**A.** Its value is 10 ± 0.53.

**Q.** With “TATATATATATATATAGTACACATATCACATAAATG [XGTACX_site6379]” as the sequence, how does the “gcPBM binding intensity (ln)” value read?
**A.** Its value is 10.2 ± 0.23.

**Q.** Which “gcPBM binding intensity (ln)” value does the source give for “TGTATATATAATAAAACACACATTTTTAATGTGCTC [CACACA_site1437]” here?
**A.** The value was 8.01 ± 0.3.

**Q.** With “CACCCACTAATAAACACACACATATATATATATATA [CACACA_site389]” as the sequence, how does the “gcPBM binding intensity (ln)” value read?
**A.** The value was 10.2 ± 0.35.

**Q.** “ATGAAGATTTAAAAATGTACATATGATCTATGTCCT [XGTACX_site8409]” was tested. Which “gcPBM binding intensity (ln)” value did it give?
**A.** Its value is 8.38 ± 0.36.

**Q.** With “ATAACAAAATAATAATGTACGTATAAATATAATTTA [XGTACX_site6049]” as the sequence, how does the “gcPBM binding intensity (ln)” value read?
**A.** The value was 8.57 ± 0.4.

**Q.** How did the “gcPBM binding intensity (ln)” value turn out when “AGTATACATATATATACACACATATATATATATATA [CACACA_site300]” was run?
**A.** The value was 10.2 ± 0.34.

**Q.** “AAAAGATAATTATGCACACACACACCCCCACCCAAC [CACACA_site2570]” was tested. Which “gcPBM binding intensity (ln)” value did it give?
**A.** The value was 10.67 ± 0.099.

**Q.** How did the “gcPBM binding intensity (ln)” value turn out when “AACATATTTATATACACACACATATTTATATGAAAT [CACACA_site6268]” was run?
**A.** Its value is 8.39 ± 0.33.

**Q.** “ATAAAAAAAGGACACACACACATATATTTATTTATA [CACACA_site7438]” was tested. Which “gcPBM binding intensity (ln)” value did it give?
**A.** Its value is 8.66 ± 0.52.

**Q.** With “ATATTTATAACTTGGTGTACTTTGAAAAAAAAAAAA [XGTACX_site5194]” as the sequence, how does the “gcPBM binding intensity (ln)” value read?
**A.** The value was 8.38 ± 0.26.

**Q.** For “AATATTTTAAATATTGCATGCAATGAAAAATGTAAA [TGCATGCA_site139]”, which “gcPBM binding intensity (ln)” value is on record?
**A.** Its value is 10.2 ± 0.31.

**Q.** For “AGAATCACCAAATATGTACACACCTTAACATGTTTA [CACACA_site2068]”, which “gcPBM binding intensity (ln)” value is on record?
**A.** The value was 9.01 ± 0.46.

**Q.** “GAAAAAAAAAAAAATACACACAAATTGGTATAGAAT [CACACA_site380]” was tested. Which “gcPBM binding intensity (ln)” value did it give?
**A.** The value was 8.53 ± 0.47.

**Q.** Which “gcPBM binding intensity (ln)” value does the source give for AAGACAATATATGCAGTGCATATACATACATATATA here?
**A.** Its value is 8.65 ± 0.25.

**Q.** How did the “gcPBM binding intensity (ln)” value turn out when “TTTTTTTTTTGATGTTGTACATATATATTATATAAT [XGTACX_site2765]” was run?
**A.** The value was 8.55 ± 0.4.

**Q.** With “TATAAAAGGAAACACACACACATATATATATATATA [CACACA_site939]” as the sequence, how does the “gcPBM binding intensity (ln)” value read?
**A.** The value was 10.2 ± 0.4.

**Q.** For “GATATTCATTATATATGTACATATATGTAATATATA [XGTACX_site2210]”, which “gcPBM binding intensity (ln)” value is on record?
**A.** Its value is 8.55 ± 0.24.

**Q.** How did the “gcPBM binding intensity (ln)” value turn out when “TTATACTATTTTTATACATGCATTTCTATATATTTT [TGCATGCA_site316]” was run?
**A.** The value was 9.3 ± 0.28.

**Q.** With “ATTTTATTTTCATATGAACACACATATATATATTAT [CACACA_site8741]” as the sequence, how does the “gcPBM binding intensity (ln)” value read?
**A.** The value was 9.15 ± 0.47.

**Q.** For “TATTCGTGCAATAATAGTACACTTATAAATTATTCA [XGTACX_site8993]”, which “gcPBM binding intensity (ln)” value is on record?
**A.** Its value is 8.595 ± 0.064.

**Q.** With “AATAATATACCTCTTGTGCACATATTAAAAGTTCAT [GTGCAC_site9536]” as the sequence, how does the “gcPBM binding intensity (ln)” value read?
**A.** Its value is 8.97 ± 0.22.

**Q.** “AATAAATATATATACACACCCATATATATATATATA [CACACA_site2595]” was tested. Which “gcPBM binding intensity (ln)” value did it give?
**A.** The value was 10.1 ± 0.42.

**Q.** Which “gcPBM binding intensity (ln)” value does the source give for “TGAAATGATATATAAACACACATATATAAATATGTA [CACACA_site7616]” here?
**A.** The value was 8.18 ± 0.42.

**Q.** Which “gcPBM binding intensity (ln)” value does the source give for “TAACAAGGTTTATATGCATGCAAACATAACCAAAAA [TGCATGCA_site824]” here?
**A.** Its value is 9.96 ± 0.23.

**Q.** How did the “gcPBM binding intensity (ln)” value turn out when “CACAGACACGGACACACACACACAAAAAAAAAAAGA [CACACA_site4436]” was run?
**A.** The value was 8.44 ± 0.57.

**Q.** Which “gcPBM binding intensity (ln)” value does the source give for “AAAAAACACGGACACACACACATATACATACATACA [CACACA_site5470]” here?
**A.** The value was 9.07 ± 0.3.

**Q.** Which “gcPBM binding intensity (ln)” value does the source give for “CATATACATACACATACACACATACAGACATACACA [CACACA_site6919]” here?
**A.** The value was 8.69 ± 0.37.

**Q.** How did the “gcPBM binding intensity (ln)” value turn out when “AAGCATCCTACTGATTGTACATATATATATATATAT [XGTACX_site2150]” was run?
**A.** Its value is 10.2 ± 0.3.

**Q.** With “ATTTTTAAATACAGTACACACATGGGTTTAAATTAT [CACACA_site2884]” as the sequence, how does the “gcPBM binding intensity (ln)” value read?
**A.** Its value is 8.63 ± 0.38.

**Q.** How did the “gcPBM binding intensity (ln)” value turn out when “TATACTCATAAATACACACACATATATATATATATA [CACACA_site5822]” was run?
**A.** Its value is 10.2 ± 0.28.

**Q.** With “GAAATTAAATGACATACACACTATATTATATATTTT [CACACA_site5693]” as the sequence, how does the “gcPBM binding intensity (ln)” value read?
**A.** The value was 8.34 ± 0.35.

**Q.** With CCTAATTTTATTAGGGTGCATTTTTAGTTAAATATA as the sequence, how does the “gcPBM binding intensity (ln)” value read?
**A.** Its value is 8.48 ± 0.27.

**Q.** “TATTGTTATTAAAAATGTACATATAAATTTCTTATT [XGTACX_site1409]” was tested. Which “gcPBM binding intensity (ln)” value did it give?
**A.** Its value is 8.32 ± 0.33.

**Q.** “AAAAAAAAAAATATCACACACACATAAATATAAACC [CACACA_site2278]” was tested. Which “gcPBM binding intensity (ln)” value did it give?
**A.** Its value is 8.77 ± 0.49.

**Q.** For “TATACATATTTGTATTGTACATAAACTAAATCTTCA [XGTACX_site610]”, which “gcPBM binding intensity (ln)” value is on record?
**A.** Its value is 8.21 ± 0.36.

**Q.** “TTCTTTGTTTTTTTTTTTTTTTTAAAAGATAATATT [XGTACX_negctrl_site381]” was tested. Which “gcPBM binding intensity (ln)” value did it give?
**A.** Its value is 8.43 ± 0.25.

**Q.** With “ACACATACATACATATGTACATATATACATATATAC [XGTACX_site5559]” as the sequence, how does the “gcPBM binding intensity (ln)” value read?
**A.** Its value is 8.84 ± 0.26.

**Q.** How did the “gcPBM binding intensity (ln)” value turn out when “TTTTTTTTTTTTTATTGTACATACTTTTAAATATAT [XGTACX_site4303]” was run?
**A.** Its value is 8.55 ± 0.59.
